Measurements taken from PubChem BioAssay AID436 (Emory University Molecular Libraries Screening Center, 2006).
In all, about 72,000 compounds went through this assay and about 350 (0.49%) were called active. This is one part of a sample in which actives are shown more often than they occur. Unmarked numbers belong to inactive results.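 The calls were made as follows: active = activity remaining at or below 50% of control, provided the compound also passes the data quality filters; inactive = the rest, including low values that fail the filters.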

Each compound was assayed against Ubiquitin carboxyl-terminal hydrolase BAP1 (Homo sapiens) (UniProt Q92560) (assay: BAP1 ubiquitin hydrolase activity blockers – biochemical, Ub-AMC fluorescence, kinetic, primary screen (AID 436;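 also: 100% = DMSO wells rate and 0% = substrate alone blank rate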)). Conditions: recombinant BAP1, Ub-AMC hydrolysis fluorescence kinetic; at 20 µM; hits give low values.
Ubiquitin carboxyl-terminal hydrolase BAP1 (Homo sapiens), sequence (Q92560 whole entry, looked up): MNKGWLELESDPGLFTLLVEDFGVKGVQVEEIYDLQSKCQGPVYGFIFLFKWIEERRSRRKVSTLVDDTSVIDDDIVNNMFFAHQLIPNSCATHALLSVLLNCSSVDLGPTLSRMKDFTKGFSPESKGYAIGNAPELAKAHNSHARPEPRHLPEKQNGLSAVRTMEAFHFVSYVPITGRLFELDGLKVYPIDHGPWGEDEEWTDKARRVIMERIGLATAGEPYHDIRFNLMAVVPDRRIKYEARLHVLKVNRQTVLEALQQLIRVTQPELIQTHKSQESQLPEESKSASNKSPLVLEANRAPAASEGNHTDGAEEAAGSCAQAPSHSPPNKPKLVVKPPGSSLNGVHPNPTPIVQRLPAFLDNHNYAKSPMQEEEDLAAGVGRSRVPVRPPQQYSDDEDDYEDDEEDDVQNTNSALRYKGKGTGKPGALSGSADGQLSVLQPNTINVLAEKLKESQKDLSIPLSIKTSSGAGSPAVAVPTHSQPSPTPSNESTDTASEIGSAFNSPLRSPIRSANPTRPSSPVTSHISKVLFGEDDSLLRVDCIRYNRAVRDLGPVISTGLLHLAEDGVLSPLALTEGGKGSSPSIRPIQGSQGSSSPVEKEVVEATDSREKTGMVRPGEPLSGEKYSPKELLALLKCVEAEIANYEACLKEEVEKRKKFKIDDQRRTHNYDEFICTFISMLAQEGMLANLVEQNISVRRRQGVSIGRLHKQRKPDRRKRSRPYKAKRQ
For `CCCCCn1c(=O)c(C(=O)NCc2ccccn2)c(O)c2ccccc21`, the activity remaining (% of control) was 39.6% (active).
`O=C1c2ccccc2C(=O)N1Cc1nc2ccccc2c(=O)n1-c1nccs1` showed an activity remaining (% of control) of 84.5%.
For `COc1ccccc1OC(=O)c1ccc(C)c(S(=O)(=O)N2CCOCC2)c1`, the activity remaining (% of control) was 104%.
`CCCCC[n+]1ccc(-c2cc[n+](CCCCC)cc2)cc1` gave an activity remaining (% of control) of 101%.
For `CC(=O)c1c(O)c(C)c(O)c(Cc2c(O)c3c(c(C(=O)/C=C/c4ccccc4)c2O)OC(C)(C)C=C3)c1O`, the activity remaining (% of control) was 14.8% (active).
For `C=CCN1CCC2(C)c3cc(O)ccc3CC1[C@@H]2C` (stereo partly drawn), the activity remaining (% of control) was 96.1%.
Compound `Cc1ccc(Cn2c(C)c3cnn(CC(=O)N4CCC5(CC4)OCCO5)c(=O)c3c2C)cc1` has an activity remaining (% of control) of 105%.
Work on `O=C(O)C1C2CCC(O2)C1C(=O)O` (stereo not drawn) yielded an activity remaining (% of control) of 97.4%.
